Z-score and composite z-score data for 8 compounds are collected here from PubChem BioAssay.

A short description of experiment [1]: E. coli DRC41 culture turbidity changes, primary screen, E. coli filamentation inducer project, strain DRC41, OD650, 48 h (AID 1152).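 Further: E. coli MC1000 strain DRC41 lacking acrAB efflux pump and sulA.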 Particulars: E. coli DRC41 (acrAB sulA), higher = more signal, called active from +8 up or from −8 down.
The nature of experiment [2]: small-molecule binders of probe aLefty1, primary screen, biochemical, small-molecule microarray, 635/667 nm fluorescence (AID 1153).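 Further: score merges spot fluorescence with signal-to-noise ratio from the scanned slide images.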 Particulars: higher = more signal.
Experiment [3] in a line: PSAC antagonists in infected red cells, primary screen, cell-based, P. falciparum Indochina, OD700, 1 h (AID 1154). Particulars: P. falciparum Indochina infected RBC osmotic lysis, higher = more signal, called active from +8 up or from −8 down.
Experiment [4] is described as follows: PSAC antagonists in infected red cells, primary screen, cell-based, P. falciparum Indochina, OD700, 2 h (AID 1155).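 Further: lysis reports solute entry through the parasite surface anion channel PSAC; channel blockers reduce lysis of infected cells.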 Particulars: P. falciparum Indochina infected erythrocytes, osmotic lysis OD700; higher = more signal, called active from +8 up or from −8 down.
A short description of experiment [5]: osmotic lysis modulators in infected erythrocytes, primary screen, PSAC antagonist project, cell-based, P. falciparum Indochina, OD700, 3 h (AID 1156). The settings on record: higher = more signal, called active from +8 up or from −8 down.
Experiment [6] in a line: PSAC antagonists in infected red cells, primary screen, cell-based, P. falciparum Indochina, OD700, 18 h (AID 1157). Particulars: P. falciparum Indochina infected erythrocytes, osmotic lysis OD700, 18 h; higher = more signal, called active from +8 up or from −8 down.
Experiment [7] can be described thus: modulators of S6 phosphorylation in cells, primary screen, cell-based, A549, cytoblot, luminescence, serum-stimulated (AID 1158).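 Further: serum-stimulated A549 lung adenocarcinoma cells; signal is phosphorylated S6 detected by cytoblot immunostaining with HRP secondary.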 The settings on record: A549 phospho-S6 cytoblot, 5 h, higher = more signal.
Experiment [8] addresses NADPH oxidase 2 (Homo sapiens) (UniProt P04839). Put plainly: NOX2-dependent H2O2 signal modulators, primary screen, NOX inhibitor project, cell-based, HEK293-NOX2, PMA-stimulated, Amplex Red fluorescence (AID 1159). Further: test concentration not given here. Particulars: 45 min, higher = more signal, called active from +8 up or from −8 down.
Experiment [9] concerns the target NADPH oxidase 4 (Homo sapiens) (UniProt Q9NPH5). The experiment in a line: NOX4-dependent H2O2 signal modulators, primary screen, NOX inhibitor project, cell-based, HEK293-NOX4, tetracycline-induced, Amplex Red fluorescence (AID 1160). Particulars: 45 min, higher = more signal, called active from +8 up or from −8 down.
Experiment [10] has as its target NADPH oxidase 5 (Homo sapiens) (UniProt Q96PH1). Put plainly: NOX5-dependent H2O2 signal modulators, primary screen, NOX inhibitor project, cell-based, HEK293-NOX5, Amplex Red fluorescence (AID 1161). The settings on record: HEK293-NOX5, ionomycin, 45 min, higher = more signal.
Experiment [11] is described as follows: A549 cell viability effects, profiling panel, calcein-AM fluorescence, 48 h, basal (AID 1162). Further: test concentration not given here. The settings on record: higher = more signal.
Experiment [12] is described as follows: adipocyte viability effects, profiling panel, cell-based, 3T3-L1 adipocytes, calcein-AM fluorescence, 48 h, basal (AID 1163). Further: test concentration not given here. Particulars: 3T3-L1 adipocytes viability, higher = more signal.
The nature of experiment [13]: HepG2 cell viability effects, profiling panel, calcein-AM fluorescence, 48 h, basal (AID 1164). Further: test concentration not given here. The settings on record: higher = more signal.
The nature of experiment [14]: MM1S cell viability effects, profiling panel, calcein-AM fluorescence, 48 h, basal (AID 1165).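 Further: viability of MM1S multiple myeloma cells under basal unstimulated conditions; test concentration not given here.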 Particulars: higher = more signal.
The nature of experiment [15]: basal RPMI8226 viability, no added stimulus, profiling panel, cell-based, calcein-AM fluorescence, 48 h, PK04 Diversity Set (AID 1166).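 Further: cells grown under basal conditions without added stimulus; test concentration not given here.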 The settings on record: RPMI8226 myeloma viability, higher = more signal.
Experiment [16] is described as follows: basal HepG2 mitochondrial membrane potential changes, profiling panel, cell-based, JC-1 fluorescence, 24 h, 100 nL compound (AID 1167). Further: test concentration not given here. Particulars: higher = more signal.
Experiment [17] is described as follows: basal 3T3-L1 adipocyte mitochondrial potential changes, profiling panel, cell-based, JC-1 fluorescence, 3T3-L1 adipocytes, 24 h, 100 nL compound (AID 1168). Further: test concentration not given here. Particulars: JC-1 mitochondrial fluorescence, higher = more signal, called active from +8 up or from −8 down.
Experiment [18] in a line: basal RPMI8226 mitochondrial membrane potential changes, profiling panel, cell-based, JC-1 fluorescence, 24 h, 100 nL compound (AID 1169). Further: test concentration not given here. Particulars: RPMI8226 myeloma, JC-1 mitochondrial potential fluorescence, higher = more signal.
A short description of experiment [19]: basal MM1S mitochondrial membrane potential changes, profiling panel, cell-based, JC-1 fluorescence, 24 h, 100 nL compound (AID 1170). Further: test concentration not given here. Particulars: higher = more signal.
Experiment [20] in a line: A549 lung cancer cell viability effects, profiling panel, resazurin fluorescence, 24 h, PK04 Diversity Set (AID 1171). Further: test concentration not given here. Particulars: higher = more signal, called active from +8 up or from −8 down. Background: Alamar Blue is a resazurin reagent that responds to reducing activity.

The structures appear in SMILES notation. Activity calls are given as the source filed them.

Sequence of NADPH oxidase 5 (Homo sapiens) (Q96PH1 whole entry, looked up): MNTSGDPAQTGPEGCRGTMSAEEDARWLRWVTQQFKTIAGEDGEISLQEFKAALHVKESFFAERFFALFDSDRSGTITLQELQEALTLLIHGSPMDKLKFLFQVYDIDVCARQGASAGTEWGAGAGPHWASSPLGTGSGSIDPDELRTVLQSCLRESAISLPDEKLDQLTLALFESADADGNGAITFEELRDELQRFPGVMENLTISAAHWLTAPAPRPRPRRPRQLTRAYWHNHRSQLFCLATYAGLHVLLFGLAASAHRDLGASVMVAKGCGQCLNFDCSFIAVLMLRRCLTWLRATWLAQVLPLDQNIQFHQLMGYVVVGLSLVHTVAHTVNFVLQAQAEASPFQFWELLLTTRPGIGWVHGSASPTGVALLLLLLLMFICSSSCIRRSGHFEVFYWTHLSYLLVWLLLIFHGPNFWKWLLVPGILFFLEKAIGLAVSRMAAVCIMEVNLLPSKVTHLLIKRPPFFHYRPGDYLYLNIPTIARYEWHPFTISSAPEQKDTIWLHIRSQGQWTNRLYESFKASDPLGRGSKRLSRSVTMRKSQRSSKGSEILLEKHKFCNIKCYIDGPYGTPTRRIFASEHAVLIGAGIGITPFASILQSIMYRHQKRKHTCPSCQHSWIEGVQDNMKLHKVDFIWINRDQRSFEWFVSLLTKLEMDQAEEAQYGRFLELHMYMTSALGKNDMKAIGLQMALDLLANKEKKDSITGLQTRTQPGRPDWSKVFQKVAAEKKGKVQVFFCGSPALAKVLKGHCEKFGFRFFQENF
Sequence of NADPH oxidase 4 (Homo sapiens) (Q9NPH5 whole entry, looked up): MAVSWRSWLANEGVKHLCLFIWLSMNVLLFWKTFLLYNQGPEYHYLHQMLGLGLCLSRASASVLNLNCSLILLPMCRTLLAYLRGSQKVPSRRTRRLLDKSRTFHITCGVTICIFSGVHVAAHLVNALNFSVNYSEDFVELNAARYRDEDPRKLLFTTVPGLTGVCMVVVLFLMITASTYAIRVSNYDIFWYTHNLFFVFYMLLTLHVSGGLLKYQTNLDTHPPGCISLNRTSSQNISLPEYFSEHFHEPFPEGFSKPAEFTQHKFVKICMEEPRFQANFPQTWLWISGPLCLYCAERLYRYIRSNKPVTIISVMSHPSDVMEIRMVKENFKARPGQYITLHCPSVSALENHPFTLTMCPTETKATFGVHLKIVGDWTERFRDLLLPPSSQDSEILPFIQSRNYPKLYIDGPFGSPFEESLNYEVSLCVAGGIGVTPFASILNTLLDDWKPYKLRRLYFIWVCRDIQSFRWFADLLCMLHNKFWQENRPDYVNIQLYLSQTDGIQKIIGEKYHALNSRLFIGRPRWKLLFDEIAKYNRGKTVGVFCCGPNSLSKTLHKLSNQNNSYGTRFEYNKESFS
Sequence of NADPH oxidase 2 (Homo sapiens) (P04839 whole entry, looked up): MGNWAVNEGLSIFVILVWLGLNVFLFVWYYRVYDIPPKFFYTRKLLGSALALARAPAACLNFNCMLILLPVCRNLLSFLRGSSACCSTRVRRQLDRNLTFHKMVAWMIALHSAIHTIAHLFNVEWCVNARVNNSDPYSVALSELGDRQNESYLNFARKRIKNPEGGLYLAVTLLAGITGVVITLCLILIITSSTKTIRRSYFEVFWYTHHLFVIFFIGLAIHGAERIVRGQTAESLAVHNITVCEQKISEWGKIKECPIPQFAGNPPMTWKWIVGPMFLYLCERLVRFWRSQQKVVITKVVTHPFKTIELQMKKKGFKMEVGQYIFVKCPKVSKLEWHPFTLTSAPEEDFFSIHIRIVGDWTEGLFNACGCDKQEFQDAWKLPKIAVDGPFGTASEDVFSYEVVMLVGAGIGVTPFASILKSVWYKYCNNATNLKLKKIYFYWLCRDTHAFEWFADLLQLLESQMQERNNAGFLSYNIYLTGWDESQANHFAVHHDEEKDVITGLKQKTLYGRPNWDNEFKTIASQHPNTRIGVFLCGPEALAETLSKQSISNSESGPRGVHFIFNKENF

Take `COCCOC(=O)N1C(=O)[C@@]2(c3cc(C#CCC(C(=O)OC)C(=O)OC)ccc31)[C@H](C(N)=O)[C@H]1C(=O)O[C@H](c3ccccc3)[C@H](c3ccccc3)N1[C@@H]2c1ccc(O)cc1`: the z-score is -0.247 (inactive) in [1]; 26.5 (active) in experiment [3]; 12.4 (active) in [4]; 3.28 (inactive) in experiment [5]; 2.53 (inactive) in [6]; -0.255 in experiment [7]. For the same compound, the z-score in experiment [8] was 1.29 (inactive); in experiment [9], 0.385 (inactive); in [10], 0.73; in experiment [11] it was -0.181; in [12] it was -0.187; in experiment [13], -1.52. Further, the z-score was -3.37 in experiment [14]; -4.02 in experiment [15]; -0.864 in experiment [16]; 2.05 (inactive) in experiment [17]; -1.19 in experiment [18]; -2.07 in [19]. Also, in experiment [20], the z-score was 0.163 (inactive). In addition, the composite z-score in experiment [2] is 0.0406.
On to `CC(C)=CCCC(C)=CC(O)C1C=CC2C(=O)NC(=O)C2N1Nc1ccc(Cl)cc1Cl` (stereo not given), for which the z-score is -2.85 (inactive) in experiment [1]; 7.58 (inactive) in experiment [3]; 1.61 (inactive) in [4]; -0.519 (inactive) in experiment [5]; 1.39 (inactive) in [6]; -0.498 in [7]. The z-score in [8] is -1.84 (inactive); in experiment [9] it was -5.04 (inactive); in experiment [10], -1.53; in experiment [11], -0.483; in experiment [12], -0.0042; in experiment [13] it was -1.62. Further, the z-score in experiment [14] is -3.76; in [15] it was -4.11; in [16], -3.49; in experiment [17] it was -0.947 (inactive); in experiment [18] it was -0.238; in [19] it was -0.506. The z-score in experiment [20] is -0.577 (inactive). In experiment [2], the composite z-score amounted to 0.544.
For the compound `CO[C@H]1O[C@H](CO)[C@@H](OC(=O)Nc2ccc3c(c2)OCO3)[C@H](OC(=O)Nc2ccccc2-c2ccccc2)[C@H]1OC(=O)Nc1ccccc1-c1ccccc1`, the z-score in experiment [1] is -0.133 (inactive); in experiment [3], 2.14 (inactive); in experiment [4], 0.825 (inactive); in experiment [5], -0.124 (inactive); in [6], 1.21 (inactive); in [7], -0.311. Moreover, the z-score in [8] was -4.55 (inactive); in experiment [9] it was -0.707 (inactive); in experiment [10], -0.848; in experiment [11], -3.97; in experiment [12], 0.548; in experiment [13], -3.71. The z-score in experiment [14] is -3.34; in experiment [15] it was -2.72; in [16], 0.0319; in [17] it was 2.04 (inactive); in experiment [18] it was -0.819; in experiment [19], -1.76. Further, in [20], the z-score was -3.84 (inactive). In experiment [2], the composite z-score is -0.0536.
Turning to `COCCn1c(C(=O)N(C)C)cc2c1C[C@H]1CN(C(=O)c3ccccc3)[C@@](Cc3ccc(OC)cc3)(C(=O)OC)[C@@H]21`, the z-score was -1.18 (inactive) in [1]; 5.82 (inactive) in experiment [3]; 0.846 (inactive) in experiment [4]; 1.36 (inactive) in [5]; 1.23 (inactive) in [6]; -0.164 in experiment [7]. Further, the z-score in [8] was 0.556 (inactive); in [9], 1.43 (inactive); in [10], 1.24; in [11], -0.615; in [12], -0.61; in experiment [13], 0.33. Also, the z-score in [14] was -0.479; in [15], -0.843; in experiment [16] it was 0.564; in [17], -0.722 (inactive); in experiment [18], 0.0961; in [19] it was -1.52. Besides, the z-score in experiment [20] was -0.437 (inactive). The same compound returned a composite z-score in [2] of 0.256.
In the case of `COC(=O)[C@@]1(Cc2ccc(OC)cc2)[C@H]2c3cc(C(=O)N4CCCC4)n(Cc4ccc(Cl)c(C(F)(F)F)c4)c3C[C@H]2CN1C(=O)c1ccccc1`, the z-score is -0.557 (inactive) in [1]; 1.24 (inactive) in experiment [3]; -0.382 (inactive) in [4]; -0.397 (inactive) in [5]; -1.17 (inactive) in [6]; 2.85 in experiment [7]. The z-score in experiment [8] is 0.449 (inactive); in experiment [9], 1.28 (inactive); in [10], -4.74; in [11] it was -0.305; in experiment [12], 0.134; in experiment [13], 0.931. The z-score is -0.963 in [14]; -0.741 in experiment [15]; 2.07 in [16]; 0.15 (inactive) in experiment [17]; -0.671 in [18]; -1.63 in experiment [19]. For the same compound, the z-score in experiment [20] is -0.134 (inactive). Further, in experiment [2], the composite z-score is 1.19.
For `COC(=O)[C@]1(CCC(=O)OC(C)(C)C)N=C(c2ccc(OCCCO)cc2)O[C@@H]1c1ccccc1N=[N+]=[N-]`, the z-score in experiment [1] was -0.725 (inactive); in experiment [3], 30.9 (active); in experiment [4], 25.9 (active); in [5], 1.64 (inactive); in experiment [6], 5.32 (inactive); in [7] it was -0.328. The z-score in experiment [8] is -1.41 (inactive); in [9], -0.601 (inactive); in experiment [10] it was -2.4; in experiment [11], -1.31; in experiment [12], 1.25; in experiment [13] it was -0.527. In addition, the z-score in [14] was -2.84; in experiment [15], -3.53; in experiment [16], 0.874; in [17] it was 1.78 (inactive); in experiment [18], -1.02; in [19] it was -1.57. For the same compound, the z-score in [20] was -1.46 (inactive). Further, the composite z-score in [2] worked out at 0.0591.
As to `C=C(COC)C(=O)CC[C@@H](OC(C)=O)c1ccccc1OCCO`, the z-score in [1] is 0.929 (inactive); in experiment [3], 1.73 (inactive); in [4], -0.91 (inactive); in experiment [5], -0.0421 (inactive); in experiment [6], -1.95 (inactive); in experiment [7], 0.846. In addition, the z-score in experiment [8] was -1.51 (inactive); in experiment [9], 0.146 (inactive); in experiment [10] it was -1.38; in experiment [11], 0.177; in experiment [12], 1.37; in experiment [13], -0.601. Also, the z-score in experiment [14] was -3.28; in experiment [15], -1.75; in [16], 0.143; in experiment [17] it was -0.22 (inactive); in experiment [18], -0.557; in experiment [19] it was -1.82. The z-score in [20] is 0.837 (inactive). For the same compound, the composite z-score in experiment [2] is -0.152.
As for `C=C(CCCC)/C(=C/C[C@@H](OC(C)=O)c1ccc(CO)o1)c1cnc2ccccc2c1`, the z-score in [1] is 0.105 (inactive); in experiment [3], 9.2 (active); in experiment [4], 1.25 (inactive); in experiment [5] it was 2.11 (inactive); in experiment [6], 0.406 (inactive); in experiment [7], 0.509. Moreover, the z-score is -0.383 (inactive) in experiment [8]; -0.837 (inactive) in [9]; -0.426 in [10]; 0.159 in [11]; 1.04 in [12]; -0.042 in experiment [13]. The z-score in [14] is -1.56; in experiment [15] it was -1.52; in experiment [16], -0.462; in experiment [17], -0.583 (inactive); in experiment [18], -0.133; in experiment [19], -1.12. Also, the z-score in experiment [20] is -1.29 (inactive). Moreover, the composite z-score in [2] is 0.0077.
